Screening results from PubChem.
LmPK inhibitor = blocks Leishmania mexicana pyruvate kinase activity | Q27686 | purified LmPK, Kinase-Glo ATP luminescence, 1 h | Potency, µM (series often up to 57.5 µM), for the others: top-dose activity change, negative = inhibition, actives largely listed as inhibitors | 290,000 compounds, 0.37% hits | AID 1721; also: potency is read from the fitted curve at half-maximal effect; % is scaled to controls: 0 for no effect and ±100 for the full control effect
Target sequence (Q27686 whole entry, looked up): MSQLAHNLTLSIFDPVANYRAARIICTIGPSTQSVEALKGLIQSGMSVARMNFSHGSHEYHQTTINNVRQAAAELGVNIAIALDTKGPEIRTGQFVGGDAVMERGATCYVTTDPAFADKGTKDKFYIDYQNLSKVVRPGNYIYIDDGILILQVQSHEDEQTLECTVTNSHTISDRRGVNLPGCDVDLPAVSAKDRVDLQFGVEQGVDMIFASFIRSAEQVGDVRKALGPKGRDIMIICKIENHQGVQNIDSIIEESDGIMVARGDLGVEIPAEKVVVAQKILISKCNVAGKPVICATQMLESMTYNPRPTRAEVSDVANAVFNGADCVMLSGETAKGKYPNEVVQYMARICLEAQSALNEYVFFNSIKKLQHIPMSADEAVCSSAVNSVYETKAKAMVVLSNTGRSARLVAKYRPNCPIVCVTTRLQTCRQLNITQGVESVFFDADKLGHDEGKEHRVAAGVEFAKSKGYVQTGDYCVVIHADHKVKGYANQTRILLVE
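In 50 mM imidazole pH 7.2 with 7 mM MgCl2, LmPK (0.1 nM) turned over PEP (0.5 mM) and ADP (0.1 mM) for 1 h at room temperature. Luciferase read-out of ATP.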
TbPYK inhibitor = blocks Trypanosoma brucei pyruvate kinase | 410,000 compounds, 0.12% hits | Q57TT1 | AID 624173 | Potency, µM (doses to about 76.8 µM), inactives show top-dose activity, negative = inhibition, most hits filed as inhibitors | TbPYK enzyme, Kinase-Glo Plus ATP luminescence, 45 min; also: potency is read from the fitted curve at half-maximal effect; % is scaled to controls: 0 for no effect and ±100 for the full control effect; nearly all actives have a fitted effect of over 50% in size
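Assay buffer: 50 mM TEA pH 7.2, 100 mM KCl, 10 mM MgCl2, 0.05% BSA, 0.01% Tween-20. Pyruvate kinase from T. brucei plus substrate met compound, then ADP (130 uM final). Luminescence was read post 45 min RT.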
Giardia FBPA inh = inhibitors of Giardia lamblia fructose-1,6-bisphosphate aldolase. A8B2U2. purified Giardia FBPA. Potency, µM (highest dose often 59.6 µM), inactives show at the highest dose activity, negative = inhibition, usual class: inhibitors. 290,000 compounds, 0.71% hits. AID 2451; also: potency is read from the fitted curve at half-maximal effect; % is scaled to controls: 0 for no effect and ±100 for the full control effect; nearly all actives have a fitted effect of over 55% in size
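40 nM FBPA preincubated 10 min at RT with compound (up to 57.5 uM final), then substrate plus GAPDH/TPI/NAD/arsenate coupling and diaphorase/resazurin added. Fluorescence read after 20 min at RT, 525/598 nm.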
SARS PLpro yeast-1 = SARS-CoV PLP inhibition in yeast | S. cerevisiae expressing SARS-CoV PLpro, growth rescue | Potency, µM (titrated, usually from 32.9 µM), for the others: at the highest dose activity, positive = growth rescue, hits mostly activators | 330,000 compounds, 0.19% hits; calls by dose curve; also: potency is read from the fitted curve at half-maximal effect; 0% is about no effect; nearly all actives have a fitted effect of over 55% in size
RE007 growth inh = less growth of the S. pombe RE007 Vpr strain | S. pombe RE007 Vpr strain, BacTiter-Glo ATP luminescence, 24 h | Potency, µM (doses to about 92.2 µM), for inactives: at the top dose activity change, negative = less growth, actives largely listed as inhibitors | 360,000 compounds, 0.21% hits | AID 651644; active = well fitted falling curve with a large enough effect; inconclusive = small, poorly fitted or top-dose-only effect; inactive = no such curve, though single readings can be large or run the other way; also: potency is read from the fitted curve at half-maximal effect; % is scaled to controls: 0 for no effect and ±100 for the full control effect; nearly all actives have a fitted effect of over 50% in size
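Fission yeast strain RE007, carrying one chromosomally integrated HIV-1 vpr copy, was seeded at OD 0.01 in PMG+AL medium with 23 nL pinned compound. After 24 h at 30 °C and 99% humidity, viability was read by BacTiter-Glo luminescence.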
SARS PLpro yeast-2 = Validates SARS-CoV PLpro inhibitor hits in yeast. AID 652038. shares compounds with SARS PLpro yeast-1. 1,000 compounds, 19% hits. yeast expressing SARS-CoV PLpro, growth phenotype rescue. calls only; call rule not given here
* = called active by the depositor; i = inactive; ? = inconclusive; . = not tested or not shown; + = active, no number; [ ] = dose if it differs, or a comment. In the library only some 1.1% were active in any assay of this set; here they are far more common. Unless noted, calls follow the shape of the dose curve; as a rule, active = well fitted curve in the direction sought with a large enough effect; inconclusive = small, poorly fitted or top-dose-only effect, or another doubt; inactive = no such curve, though single readings can be large; an effect the other way counts as inactive or inconclusive.

SMILES | LmPK inhibitor | TbPYK inhibitor | Giardia FBPA inh | SARS PLpro yeast-1 | RE007 growth inh | SARS PLpro yeast-2
CCCCN(C(=O)CSc1nnc(-c2ccc(OC)cc2)n1CC)c1c(N)n(Cc2ccccc2)c(=O)[nH]c1=O | -1% | 1% | 3% | ? | 0% | i
O=C(NC1=NCCS1)C12CC3CC(C1)CC(C(=O)NC1=NCCS1)(C3)C2 | -2% | -14% | -3% | 5% | -17% | .
Clc1cc(Cl)c(OCC#CI)cc1Cl | . | 4% | . | . | . | .
CC(C)c1ccc(NS(=O)(=O)c2ccc3[nH]cc(C(=O)NCC4CCCO4)c(=O)c3c2)cc1 (stereo unspecified) | . | 1% | . | . | . | .
CC(=O)N1CCC2(CC1)CCN(c1ccccn1)CC2 | . | 0% | -4% | . | . | .
FC(F)(F)Oc1ccc(Nc2nc3ccccc3o2)cc1 | 1% | -9% | -8% | -9% | -24% | .
Cc1ccc(CCNC(=O)c2ccc3c(c2)N(Cc2ccccc2F)C(=O)c2ccccc2S3=O)cc1 (stereo unspecified) | . | -4% | . | . | . | .
CCCN(CCC)CCCNC(=O)c1cc2c(=O)n(C)c3ccccc3c2s1 | . | -4% | . | . | . | .
O=C(N/N=C/c1c(O)n(-c2ccc(Cl)cn2)c(=O)c2ccccc12)c1ccncc1 | -1% | -2% | -14% | 13µM* | 8% | i
CCOc1ccc(N2C(=O)CC(N3CCOCC3)C2=O)cc1 (stereo unspecified) | 2% | 3% | -2% | -17% | -6% | .
Cc1ccc(NCCC(=O)c2cccs2)cc1Cl | 6% | -10% | -1% | 0% | -15% | .
Nc1nc2c(ncn2-c2ccccc2)c(=O)[nH]1 | . | 2% | . | . | 13% | .
COc1ccccc1NC(c1cccnc1)c1ccc2cccnc2c1O (stereo unspecified) | 15% | 87% | ? | 4.5µM* | 2% | ?
CCC1CCCCN1S(=O)(=O)c1ccc(C(=O)Nc2nnc(-c3cccs3)o2)cc1 (stereo unspecified) | 7% | 0% | ? | 11µM* | 7% | +
CCOc1ccc(N(C(C)C(=O)NN=C2CCCCCCC2)S(C)(=O)=O)cc1 (stereo unspecified) | 3% | 13% | 3% | 1% | 9% | .
OCC(O)COc1ccc(Cl)cc1 (stereo unspecified) | . | 0% | . | . | . | .
CCOc1ccccc1-c1c2cc(O)c(=O)cc-2oc2cc(O)c(O)cc12 | -15% | ? | 6.3µM* | 11µM* | ? | +
COc1ccc(S(=O)(=O)NCCN2CCOCC2)c2ccccc12 | -1% | -8% | -8% | 20µM* | -11% | i
CC(C)(CNC(=O)c1sc2cc(F)ccc2c1Cl)N1CCOCC1 | 1% | 1% | 2% | ? | -10% | i
CC(=O)Nc1cccc(C(=O)OCc2ccc(C(=O)Oc3ccc(Cl)cc3)cc2)c1 | -4% | 4% | -2% | ? | 4% | i
Clc1ccc(CNC23CN4CN(CN(C4)C2)C3)c(Cl)c1 | 0% | -3% | -4% | ? | 5% | i
COc1ccccc1NC(=S)NNC(=O)c1nn(C)c(C)c1Br | 2% | -27% | ? | 16µM* | -1% | i
Cc1ccccc1-c1noc(CSc2nc(-c3ccc(F)cc3)cc(=O)[nH]2)n1 | . | -19%[15.4 µM] | . | . | . | .
CNC[C@@H]1Oc2ccc(NC(=O)Nc3c(C)noc3C)cc2CC(=O)N([C@H](C)CO)C[C@H]1C | . | -12% | . | 11µM* | 11% | i
Cc1ccc(S(=O)(=O)N2CC(O)CC2C(=O)OCc2nc3sc(C)c(C)c3c(=O)[nH]2)cc1 (stereo unspecified) | 8% | 5% | -8% | ? | 15% | i
SMILES | LmPK inhibitor | TbPYK inhibitor | Giardia FBPA inh | SARS PLpro yeast-1 | RE007 growth inh | SARS PLpro yeast-2
COc1ccc(/C=N/NC(N)=S)cc1OC(=O)c1ccccc1 | 11% | -4% | -2% | 11µM* | 0% | i
CCCCCCN(C(=O)CCCN1C(=O)NC(c2ccc([N+](=O)[O-])cc2)C(C(=O)OCc2ccccc2)=C1C)C(C)C(=O)NCCCC (stereo unspecified) | . | 2% | . | ? | -9% | i
C[C@@H]1C[C@H]2[C@@H]3CCC4=CC(=O)C=C[C@]4(C)[C@@]3(F)[C@@H](O)C[C@]2(C)[C@H]1C(=O)CO | -3% | 5% | -9% | 10µM* | 8% | i
CCN(CC(=O)Nc1ccc(NC(C)=O)cc1)C(=O)/C=C/c1cccs1 | -2% | -2% | 6% | -4% | . | .
COc1ccc(-n2nc(C(=O)Nc3cc(C)c(Cl)cc3OC)c3c4ccccc4n(C)c3c2=O)cc1 | . | 6% | . | . | . | .
Cc1cc([N+](=O)[O-])nn1CC(=O)N1CCCc2ccccc21 | -3% | -1% | -7% | 16µM* | -9% | i
O=c1oc2cc(O)ccc2cc1-c1nc2c(s1)CCc1ccccc1-2 | 4% | -9% | ? | 1% | 1% | .
Cc1c(C(=O)NC(=S)Nc2ccccc2N2CCCC2)cccc1[N+](=O)[O-] | 1% | -10% | -1% | 7.1µM* | 7% | +
COc1ccccc1NC(=O)CSc1oc(-c2ccccc2)nc1S(=O)(=O)c1ccccc1 | . | 0% | . | . | . | .
COc1ccc(C(=O)Oc2cccnc2)cc1 | 9% | 1% | 9% | 2% | -12% | .
O=S(=O)(c1ccc(OCC(O)CN2CCN(c3ccccc3)CC2)cc1)N1CCOCC1 (stereo unspecified) | 1% | 3% | -2% | ? | 0% | i
Cc1nc(-c2cccc(NC(=O)Nc3ccc([N+](=O)[O-])cc3)c2)no1 | . | -10% | . | . | . | .
COc1ccc(-c2cc(CNS(=O)(=O)c3ccc(NC(C)=O)cc3)on2)cc1 | -3% | -1% | . | 0% | -11% | .
COc1ccccc1CCn1c(=O)c(-c2cc(F)cc(F)c2)nc2cncnc21 | . | 6% | 0% | . | . | .
Cc1ccc(Nc2c(-c3ccccn3)nc3ccc(Br)cn23)cc1 | . | -1% | . | . | . | .
Cc1ccc(NC(=S)/N=C(\N)Nc2nc(C)c3ccccc3n2)cc1C | 0% | -3% | -1% | 10µM* | 17% | +
Cc1ccc2cc(CCNC(=O)C(C)C)c(=O)[nH]c2c1 | 0% | -2% | -3% | 1% | -13% | .
C=CCn1c(SCC(=O)Nc2cc(C)on2)nc2c([nH]c3ccccc32)c1=O | -6% | -11% | . | ? | -4% | i
COc1nc(Nc2ccc(C(C)C)cc2)nc(OC)n1 | 0% | -1% | -4% | ? | -23% | i
COc1ccc(N(C(C)C(=O)NN=C2CCCC2)S(C)(=O)=O)cc1 (stereo unspecified) | 2% | 3% | 9% | 11µM* | 9% | i
COc1ccccc1CNC(=O)Cn1c(-c2cccs2)cc2cc(F)ccc21 | . | 2% | . | . | . | .
Cc1cc(C(=O)OCC(=O)N2CC(=O)Nc3ccccc32)c(C)n1-c1ccc(F)cc1 | 0% | 3% | -2% | 4µM* | 4% | ?
Cc1ccc(NC(c2cccc(Cl)c2)c2nnc(-c3ccccc3)o2)cc1F (stereo unspecified) | . | 0% | . | . | . | .
COc1cc(OC)cc(C(=O)NC(=S)NNC(=O)c2cnccn2)c1 | -8% | -23% | ? | . | 11% | i
COc1ccc(S(=O)(=O)Nc2ccc3c(c2)N(C(C)=O)CCC3)cc1F | . | 1% | . | . | . | .
